This note sets out measurements from PubChem BioAssay (EPA / NIEHS).

“And” between values parts separate entries of the source, which are not always exact repeats. Identical values can stand only once. Results filed as inconclusive are left out. Some structures have more than one record in an assay (separate samples or runs), and their calls can disagree. The source made the active and inactive calls. Rule for the calls: active = hit-call score of the fitted dose curve at least 0.9, where 1 is the maximum; inconclusive = response in the unintended direction; inactive = score below 0.9.

Assay [1] has as its target Estrogen receptor (Homo sapiens) (UniProt P03372). Kind of assay: NVS_NR_hER: NovaScreen (NVS) Nuclear Receptor Binding Assay for human Estrogen Receptor (ER) (AID 2283348). Summed up: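 Cell-free MCF7-derived ER preparation, specific radioligand displaced by test compound, read by scintillation counting 18 h post-dosing. Duplicate single-point 25 uM screen, then concentration-response confirmation; DMSO baseline.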

For assay [2] the target is unchanged. The assay is described as follows: OT_ER_ERaERa_1440: Odyssey Thera (OT) 24-hour HEK293T Protein-Complementation Assay for Estrogen Receptor-alpha/-alpha Homodimer (AID 2283349).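 Note: hits raise fluorescence above DMSO for agonists and antagonists alike.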 Summed up:
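HEK293T, stable ERα LBD (aa 310-547) homodimer PCA; 24 h compound exposure; mean fluorescence intensity (nuclear for agonists, nuclear plus cytoplasmic for antagonists) vs vehicle; positive fitting direction, DMSO baseline.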

The target is the same in assay [3]. Kind of assay: OT_ER_ERaERa_0480: Odyssey Thera (OT) 8-hour HEK293T Protein-Complementation Assay for Estrogen Receptor-alpha/-alpha Homodimer (AID 2283351).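 Note: rise in fluorescence from reassembled reporter fragments on ERα LBD homodimer in nucleus or whole cell.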 A digest of the protocol: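 Measures ERα LBD (aa 310-547) homodimer complementation in stably transfected HEK293T at 8 h post-dose, with fluorescence intensity quantified on a laser scanning cytometer relative to DMSO controls.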

Assay [4] has as its target T1, Estrogen receptor (Homo sapiens) + Estrogen receptor beta (Homo sapiens) (UniProt P03372+Q92731). Kind of assay: OT_ER_ERaERb_0480: Odyssey Thera (OT) 8-hour HEK293T Protein-Complementation Assay for Estrogen Receptor-alpha/-beta Heterodimer (AID 2283352). Summed up: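 HEK293T cells expressing ER-alpha/ER-beta LBD fusions to complementary reporter fragments were dosed with compound for 8 hours. Heterodimer formation was read as increased nuclear (agonist) or nuclear plus cytoplasmic (antagonist) mean fluorescence intensity versus DMSO vehicle.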

The target in assay [5] is T1, Estrogen receptor (Homo sapiens) + Estrogen receptor beta (Homo sapiens). Kind of assay: OT_ER_ERaERb_1440: Odyssey Thera (OT) 24-hour HEK293T Protein-Complementation Assay for Estrogen Receptor-alpha/-beta Homodimer (AID 2283356).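 Note: heteromer of ER alpha and ER beta binding domains; hits raise reporter fluorescence and both agonists and antagonists give an increase.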 A digest of the protocol:
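HEK293T cells stably expressing a PCA pair of ERα LBD (aa 310-547) and ERβ LBD (aa 263-489) were dosed for 24 h. Fluorescence intensity increase versus DMSO vehicle was fitted as gain-of-signal.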

Assay [6] has as its target Estrogen receptor beta (Homo sapiens) (UniProt Q92731). Kind of assay: OT_ER_ERbERb_0480: Odyssey Thera (OT) 8-hour HEK293T Protein-Complementation Assay for Estrogen Receptor-beta/-beta Homodimer (AID 2283357).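 Note: active means signal gain over DMSO baseline.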 A digest of the protocol:
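ER-beta LBD homodimer PCA stably expressed in HEK293T; 8 h compound exposure, then formaldehyde fixation and Draq5 staining. Gain in nuclear/cytoplasmic fluorescence intensity versus DMSO vehicle, read on laser scanning cytometer.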

The target of assay [7] is human Peroxisome Proliferator-activated Receptor alpha (PPARa), PPARA (gene 5465) (UniProt Q07869). Kind of assay: NVS_NR_hPPARa: NovaScreen (NVS) Nuclear Receptor Binding Assay for human Peroxisome Proliferator-activated Receptor alpha (PPARa) (AID 2283359).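 Note: activity means loss of TR-FRET signal versus DMSO baseline.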 Summed up:
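Loss of TR-FRET binding signal relative to DMSO was measured 1 h after chemical addition to extracted receptor protein. Chemicals were first tested in duplicate at 25 uM, and actives were followed up in concentration series.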

The target in assay [8] is PGR (gene 5241) (UniProt P06401). Kind of assay: NVS_NR_hPR: NovaScreen (NVS) Nuclear Receptor Binding Assay for human Progestron Receptor (PR) (AID 2283360).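 Note: active means loss of bound radioligand signal versus DMSO baseline.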 Summed up:
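Cell-free radioligand binding using receptor protein extracted from T47D cells, read by scintillation counting 18 hours after dosing. Loss of signal relative to DMSO baseline indicates displacement; primary screen single concentration 25 uM in duplicate, actives followed in concentration series.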

For assay [9], the target named is chimpanzee Androgen Receptor (AR), AR (gene 747460) (UniProt O97775). The assay is described as follows: NVS_NR_cAR: NovaScreen (NVS) Nuclear Receptor Binding Assay for chimpanzee Androgen Receptor (AR) (AID 2283346).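 Note: radioligand displacement from AR measured by scintillation counting in a cell-free assay; a loss of bound radioligand signal versus DMSO counts as binding.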 Summed up:
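Cell-free competition binding with insect-cell (Sf9/Sf21) extracted chimpanzee AR; scintillation signal from lysate at 72 h. Screened in duplicate at 25 uM, then concentration-response for actives; fitting relative to DMSO.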

For assay [10], the target named is Androgen Receptor/SRC-1 Co-activator, AR (gene 367) (UniProt P10275). Kind of assay: OT_AR_ARSRC1_0960: Odyssey Thera (OT) 16-hour HEK293T Protein-Complementation Assay for Androgen Receptor/SRC-1 Co-activator (AID 2283353).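 Note: actives raise the signal above DMSO so potency reflects increased AR and SRC-1 complex.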 Summed up:
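Sixteen-hour cell assay: Venus halves fused to AR and SRC-1 in HEK293T report binding. Images at 488/635 nm give an N/C ratio in the 488 nm channel over ≥400 cells, analysed as signal increase over DMSO.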

Assay [11] has the same target. Kind of assay: OT_AR_ARSRC1_0480: Odyssey Thera (OT) 8-hour HEK293T Protein-Complementation Assay for Androgen Receptor/SRC-1 Co-activator (AID 2283354).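 Note: hits raise the complementation signal above DMSO so AC50 marks enhancers.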 Summed up: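 Reconstituted split-Venus YFP signal from AR–SRC-1 interaction, read by imaging 8 h post-dose in stable HEK293T lines. The 488 nm nucleus-to-cytoplasm ratio (≥400 cells/image) was fitted upward against DMSO.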

In assay [12] the target is Glucocorticoid receptor (Homo sapiens) (UniProt P04150). Kind of assay: NVS_NR_hGR: NovaScreen (NVS) Nuclear Receptor Binding Assay for human Glucocorticoid Receptor (GR) (AID 2283363).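 For AC50: activity is loss of specific radioligand binding signal relative to DMSO.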 A digest of the protocol: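 Compounds first tested in duplicate at 25 uM, actives followed up in concentration series. Binding to extracted GR protein measured as competitive radioligand displacement, filter scintillation read 16 h post-dosing, normalised to DMSO.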
Chain of Glucocorticoid receptor (Homo sapiens) (P04150 whole entry, looked up): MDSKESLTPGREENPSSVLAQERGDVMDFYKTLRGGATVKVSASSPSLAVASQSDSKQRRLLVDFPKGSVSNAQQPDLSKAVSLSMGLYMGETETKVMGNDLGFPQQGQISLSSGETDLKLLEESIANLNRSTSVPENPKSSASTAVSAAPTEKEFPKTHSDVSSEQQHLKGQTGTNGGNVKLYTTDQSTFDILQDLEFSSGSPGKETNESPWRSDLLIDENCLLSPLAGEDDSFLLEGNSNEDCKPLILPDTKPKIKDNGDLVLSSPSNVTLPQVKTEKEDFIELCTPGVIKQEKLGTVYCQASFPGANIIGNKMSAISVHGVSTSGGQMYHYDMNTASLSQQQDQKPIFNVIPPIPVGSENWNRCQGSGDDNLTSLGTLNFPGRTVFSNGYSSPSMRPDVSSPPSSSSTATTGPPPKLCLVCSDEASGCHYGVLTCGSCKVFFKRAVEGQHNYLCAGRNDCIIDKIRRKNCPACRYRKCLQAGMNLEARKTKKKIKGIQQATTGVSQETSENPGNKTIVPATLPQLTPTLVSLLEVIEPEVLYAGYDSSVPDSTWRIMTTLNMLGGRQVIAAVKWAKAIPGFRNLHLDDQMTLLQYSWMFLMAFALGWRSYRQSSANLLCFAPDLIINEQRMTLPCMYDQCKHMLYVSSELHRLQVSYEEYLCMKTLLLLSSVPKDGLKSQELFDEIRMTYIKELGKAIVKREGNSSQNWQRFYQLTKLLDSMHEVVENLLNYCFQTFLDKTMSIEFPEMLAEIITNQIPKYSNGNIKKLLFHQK

For assay [13], the target named is Retinoic acid receptor alpha (Homo sapiens) (UniProt P10276). The assay is described as follows: NVS_NR_hRAR_Antagonist: NovaScreen (NVS) Nuclear Receptor Binding Assay for human Retinoic Acid Alpha Receptor Antagonism (RAR) (AID 2283358). A digest of the protocol:
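RARalpha antagonism was read by TR-FRET as loss of binding signal versus DMSO, 2 h after chemical addition, in a biochemical format. Single-concentration duplicates (25 uM) were run first, and actives were retested in concentration series.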

Assay [14] concerns the target Nuclear receptor subfamily 1 group I member 2 (Homo sapiens) (UniProt O75469). The assay is described as follows: NVS_NR_hPXR: NovaScreen (NVS) Nuclear Receptor Binding Assay for human Pregnane X Receptor (PXR) (AID 2283365).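 Note: a drop in FRET signal versus DMSO baseline means the compound binds.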 A digest of the protocol:
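Cell-free binding assay with extracted human PXR protein, read by TR-FRET 2 h after dosing; loss of signal relative to DMSO baseline indicates binding. Primary screen at 25 uM in duplicate, actives retested in concentration series.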

Assay [15] addresses human Thyroid Receptor Alpha (TRa), THRA (gene 7067) (UniProt P10827). Kind of assay: NVS_NR_hTRa_Antagonist: NovaScreen (NVS) Nuclear Receptor Binding Assay for human Thyroid Receptor Alpha Antagonism (TRa) (AID 2283362).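 Note: activity is loss of signal relative to DMSO baseline.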 Summed up: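 Cell-free binding assay on extracted receptor protein, read 1 h after chemical dosing by AlphaLISA chemiluminescence; loss of signal relative to DMSO baseline marks antagonism. Primary screen ran in duplicate at 25 uM, with concentration series for actives.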

The target of assay [16] is rat Mineralocorticoid Receptor (MR), Nr3c2 (gene 25672) (UniProt P22199). The assay is described as follows: NVS_NR_rMR: NovaScreen (NVS) Nuclear Receptor Binding Assay for rat Mineralocorticoid Receptor (MR) (AID 2283355). A digest of the protocol: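 Primary HTS ran in duplicate at a single 25 uM concentration, with concentration-series follow-up for actives. Receptor source: adrenalectomized rat brain supernatant, cell-free. Radioligand displacement read by scintillation at 24 h, relative to DMSO baseline.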
Chain of rat Mineralocorticoid Receptor (MR), Nr3c2 (gene 25672) (P22199 whole entry, looked up): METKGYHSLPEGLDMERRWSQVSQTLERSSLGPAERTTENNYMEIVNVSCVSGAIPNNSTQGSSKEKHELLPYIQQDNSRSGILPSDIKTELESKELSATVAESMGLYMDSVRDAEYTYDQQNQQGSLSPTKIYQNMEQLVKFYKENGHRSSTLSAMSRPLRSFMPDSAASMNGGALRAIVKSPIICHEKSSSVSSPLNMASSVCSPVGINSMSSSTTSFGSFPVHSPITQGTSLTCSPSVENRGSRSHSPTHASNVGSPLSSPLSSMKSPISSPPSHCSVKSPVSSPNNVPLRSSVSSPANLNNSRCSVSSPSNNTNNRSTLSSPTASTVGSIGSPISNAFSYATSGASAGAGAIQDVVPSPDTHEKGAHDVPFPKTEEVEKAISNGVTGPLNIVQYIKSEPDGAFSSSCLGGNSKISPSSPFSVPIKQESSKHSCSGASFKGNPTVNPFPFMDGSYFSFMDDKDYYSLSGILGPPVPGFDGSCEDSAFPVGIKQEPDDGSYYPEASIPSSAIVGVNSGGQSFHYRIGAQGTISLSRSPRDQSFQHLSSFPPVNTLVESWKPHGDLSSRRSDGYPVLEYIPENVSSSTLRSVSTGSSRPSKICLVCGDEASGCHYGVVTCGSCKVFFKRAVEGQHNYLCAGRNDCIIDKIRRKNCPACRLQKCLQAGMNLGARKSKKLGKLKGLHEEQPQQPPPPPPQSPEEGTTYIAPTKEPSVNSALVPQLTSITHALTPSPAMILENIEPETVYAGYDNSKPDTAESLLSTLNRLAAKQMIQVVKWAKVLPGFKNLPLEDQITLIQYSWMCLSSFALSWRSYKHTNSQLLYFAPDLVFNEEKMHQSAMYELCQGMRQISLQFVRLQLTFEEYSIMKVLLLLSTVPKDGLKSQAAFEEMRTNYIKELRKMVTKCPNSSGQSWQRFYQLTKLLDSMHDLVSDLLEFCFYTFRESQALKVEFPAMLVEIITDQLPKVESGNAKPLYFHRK

In assay [17] the target is Bile acid receptor (Homo sapiens) (UniProt Q96RI1). The assay is described as follows: NVS_NR_hFXR_Agonist: NovaScreen (NVS) Nuclear Receptor Binding Assay for human Farnesoid X Receptor Agonism (FXR) (AID 2283347). Summed up: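 Agonist-mode FXR assay read by time-resolved FRET 1 h after compound addition, using isolated human receptor protein without cells. Duplicate 25 uM single-point primary screen, concentration series for confirmed actives; DMSO as baseline.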

Chain of Estrogen receptor beta (Homo sapiens) (Q92731 whole entry, looked up, the tested form may be a part): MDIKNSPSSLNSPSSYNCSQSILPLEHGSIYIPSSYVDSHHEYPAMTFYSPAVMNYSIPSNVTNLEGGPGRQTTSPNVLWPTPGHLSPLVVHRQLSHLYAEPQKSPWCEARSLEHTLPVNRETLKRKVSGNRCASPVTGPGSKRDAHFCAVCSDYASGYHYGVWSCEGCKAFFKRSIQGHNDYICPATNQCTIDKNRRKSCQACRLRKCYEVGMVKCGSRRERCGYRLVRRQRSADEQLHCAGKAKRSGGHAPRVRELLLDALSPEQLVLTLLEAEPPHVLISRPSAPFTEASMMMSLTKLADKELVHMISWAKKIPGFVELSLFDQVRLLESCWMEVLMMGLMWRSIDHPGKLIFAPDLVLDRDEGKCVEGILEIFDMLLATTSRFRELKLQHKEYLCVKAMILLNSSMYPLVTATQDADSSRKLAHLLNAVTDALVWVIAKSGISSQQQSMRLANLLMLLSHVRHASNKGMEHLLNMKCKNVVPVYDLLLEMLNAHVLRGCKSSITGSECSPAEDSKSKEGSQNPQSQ
T1 sequence (P03372 whole entry, looked up, the tested form may be a part): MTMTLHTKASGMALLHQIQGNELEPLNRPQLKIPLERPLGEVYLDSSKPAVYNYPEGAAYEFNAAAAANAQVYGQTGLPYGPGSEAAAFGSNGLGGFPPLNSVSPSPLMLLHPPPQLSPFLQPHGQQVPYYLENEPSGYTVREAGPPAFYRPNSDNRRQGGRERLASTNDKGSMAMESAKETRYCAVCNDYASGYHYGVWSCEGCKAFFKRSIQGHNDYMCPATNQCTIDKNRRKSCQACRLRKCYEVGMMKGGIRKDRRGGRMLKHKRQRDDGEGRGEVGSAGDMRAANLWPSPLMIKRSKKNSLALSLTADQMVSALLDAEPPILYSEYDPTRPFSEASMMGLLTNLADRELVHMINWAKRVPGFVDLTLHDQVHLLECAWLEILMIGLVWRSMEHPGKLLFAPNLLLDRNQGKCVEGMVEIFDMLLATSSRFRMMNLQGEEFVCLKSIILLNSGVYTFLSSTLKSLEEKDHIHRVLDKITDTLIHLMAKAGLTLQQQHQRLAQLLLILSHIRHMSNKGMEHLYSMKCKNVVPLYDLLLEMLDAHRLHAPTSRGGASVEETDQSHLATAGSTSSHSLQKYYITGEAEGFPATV
T1 sequence (Q92731 whole entry, looked up, the tested form may be a part): as the sequence (Q92731 whole entry, looked up, the tested form may be a part) above
Chain of Estrogen receptor (Homo sapiens) (P03372 whole entry, looked up): as the sequence (P03372 whole entry, looked up, the tested form may be a part) above
Chain of human Peroxisome Proliferator-activated Receptor alpha (PPARa), PPARA (gene 5465) (Q07869 whole entry, looked up): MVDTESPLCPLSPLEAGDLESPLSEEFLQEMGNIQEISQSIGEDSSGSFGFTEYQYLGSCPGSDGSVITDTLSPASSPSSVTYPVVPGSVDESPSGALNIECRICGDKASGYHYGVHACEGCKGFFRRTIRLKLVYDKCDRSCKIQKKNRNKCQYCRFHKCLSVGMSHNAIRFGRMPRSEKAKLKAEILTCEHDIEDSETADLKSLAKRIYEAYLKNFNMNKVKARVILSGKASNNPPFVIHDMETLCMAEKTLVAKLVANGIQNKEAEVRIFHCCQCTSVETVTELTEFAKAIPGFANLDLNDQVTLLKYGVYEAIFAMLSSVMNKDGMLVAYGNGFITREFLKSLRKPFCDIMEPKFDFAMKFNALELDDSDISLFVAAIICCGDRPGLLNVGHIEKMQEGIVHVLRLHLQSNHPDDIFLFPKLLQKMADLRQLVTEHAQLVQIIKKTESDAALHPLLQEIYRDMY
Chain of Retinoic acid receptor alpha (Homo sapiens) (P10276 whole entry, looked up): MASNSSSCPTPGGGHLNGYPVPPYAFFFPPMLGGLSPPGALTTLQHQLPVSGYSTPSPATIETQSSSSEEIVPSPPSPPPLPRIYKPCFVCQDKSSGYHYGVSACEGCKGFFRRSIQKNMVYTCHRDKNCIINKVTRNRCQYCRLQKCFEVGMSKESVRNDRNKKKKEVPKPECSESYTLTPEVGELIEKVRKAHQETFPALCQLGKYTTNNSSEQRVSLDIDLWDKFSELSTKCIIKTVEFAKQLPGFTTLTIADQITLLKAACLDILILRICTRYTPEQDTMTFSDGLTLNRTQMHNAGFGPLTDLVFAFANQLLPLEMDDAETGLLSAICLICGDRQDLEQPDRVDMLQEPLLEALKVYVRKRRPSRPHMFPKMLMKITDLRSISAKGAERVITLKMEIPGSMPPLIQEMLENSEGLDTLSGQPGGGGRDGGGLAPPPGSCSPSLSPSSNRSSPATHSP
Chain of human Thyroid Receptor Alpha (TRa), THRA (gene 7067) (P10827 whole entry, looked up): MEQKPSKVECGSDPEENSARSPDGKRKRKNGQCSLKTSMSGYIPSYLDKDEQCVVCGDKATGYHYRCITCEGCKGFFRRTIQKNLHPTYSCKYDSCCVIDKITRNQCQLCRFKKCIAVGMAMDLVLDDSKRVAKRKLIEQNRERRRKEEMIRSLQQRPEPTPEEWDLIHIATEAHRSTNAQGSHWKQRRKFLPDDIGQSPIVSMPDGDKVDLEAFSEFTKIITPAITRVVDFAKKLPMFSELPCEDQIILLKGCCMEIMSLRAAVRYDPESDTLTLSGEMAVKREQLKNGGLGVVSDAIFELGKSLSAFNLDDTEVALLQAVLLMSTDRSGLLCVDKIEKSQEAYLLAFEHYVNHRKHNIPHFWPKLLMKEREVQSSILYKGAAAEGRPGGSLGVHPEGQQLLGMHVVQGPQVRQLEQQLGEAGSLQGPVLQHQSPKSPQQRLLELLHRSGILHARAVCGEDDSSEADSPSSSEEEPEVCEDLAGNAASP
Chain of Nuclear receptor subfamily 1 group I member 2 (Homo sapiens) (O75469 whole entry, looked up): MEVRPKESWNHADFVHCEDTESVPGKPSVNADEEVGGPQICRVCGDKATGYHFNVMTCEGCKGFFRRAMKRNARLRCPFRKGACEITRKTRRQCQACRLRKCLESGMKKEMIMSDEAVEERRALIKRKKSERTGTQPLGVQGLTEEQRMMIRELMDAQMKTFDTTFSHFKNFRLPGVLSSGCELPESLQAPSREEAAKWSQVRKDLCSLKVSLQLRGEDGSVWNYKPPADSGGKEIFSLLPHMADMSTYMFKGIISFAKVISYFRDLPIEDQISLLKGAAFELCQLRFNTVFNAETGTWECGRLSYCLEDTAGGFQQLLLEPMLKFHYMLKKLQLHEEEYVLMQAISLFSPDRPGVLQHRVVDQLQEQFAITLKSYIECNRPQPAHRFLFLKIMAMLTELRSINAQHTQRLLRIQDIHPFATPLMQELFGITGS

As for `Nn1cnnc1`, the call in [1], in assay [2], in [3], in [4], in assay [5] and in assay [6] was inactive.

In the case of `Cc1cccc([N+](=O)[O-])c1`, the result in assay [1], in [2] and in [3] was inactive.

Consider `Cc1ccc(O)c(C)c1`, for which the compound was called inactive in assay [1], in [2], in assay [3], in assay [4], in assay [5] and in assay [6]. For the same compound, the compound was called inactive in [7] and in [8].

On to `ClC1=C(Cl)[C@]2(Cl)[C@@H]3[C@@H](Cl)[C@H]4O[C@H]4[C@@H]3C1(Cl)C2(Cl)Cl`, for which the result in assay [1], in assay [2], in [3] and in assay [4] was inactive. Also, the AC50 was 50 µM (active) in assay [5] and 13.8 µM (active) in assay [6].

Take `CCOC(=O)C(O)(c1ccc(Cl)cc1)c1ccc(Cl)cc1`: the half-maximal activity concentration (AC50) in assay [9] was 6.34 µM (active); in assay [10] it was 37 µM (active); in assay [11], 66.7 µM (active). Also, the result in [1], in assay [2], in assay [3], in assay [4], in assay [5] and in [6] was inactive. Also, in [12], the compound was classed as inactive.

Consider `Cc1cc(-c2ccc(N)c(C)c2)ccc1N`, for which the AC50 in assay [9] is 888 nM (active) and 16 µM (active); in assay [1], 0.0153 µM (active); in [3], 72.3 µM (active). Besides, the compound was classed as inactive in [1], in assay [2], in [3], in assay [13] and in assay [14].

For `CCCCCCCCCC[N+](C)(C)CCCCCCCCCC`, the AC50 is 12.3 µM (active) in [9], 39.1 µM (active) in [1], 0.861 µM (active) in assay [7] and 5.53 µM (active) in [12]. Besides, the compound was classed as inactive in [2], in assay [3], in assay [4] and in assay [5].

For the compound `ClC1=C(Cl)[C@]2(Cl)[C@@H]3[C@H]4C[C@H]([C@@H]5O[C@H]45)[C@@H]3[C@@]1(Cl)C2(Cl)Cl`, the compound was classed as inactive in assay [1], in assay [2] and in assay [3].

With `Oc1ccc(Cl)cc1Cl`, the call in assay [1], in assay [2], in assay [3], in [5], in assay [13] and in [8] was inactive. Further, the outcome in assay [15] was inactive. Also, the AC50 in assay [4] was 66.5 µM (active); in [6] it was 50 µM (active).

Turning to `Nc1ccc(-c2ccc(N)cc2)cc1`, the AC50 in assay [9] is 19.9 µM (active). Moreover, the compound was classed as inactive in assay [1], in [2], in assay [3], in assay [4], in assay [5] and in [6].

As to `CCC(C)(c1ccc(O)cc1)c1ccc(O)cc1`, the AC50 in assay [9] was 19.7 µM (active); in assay [8], 10.2 µM (active); in assay [14] it was 16.7 µM (active) and 11.4 µM (active) and 9.16 µM (active). The compound was called inactive in assay [9], in assay [16] and in assay [7].

Take `O=S(=O)(O)C(F)(F)C(F)(F)C(F)(F)C(F)(F)C(F)(F)C(F)(F)F`: the result in [17], in assay [1], in assay [2], in [3], in assay [7] and in assay [15] was inactive.

In the case of `CCOCCOC(C)=O`, the result in [1], in assay [2] and in assay [3] was inactive.

As to `CC(C)(c1ccccc1)c1ccc(O)cc1`, the AC50 is 25 µM (active) in assay [9]; 11.9 µM (active) and 12 µM (active) and 12.1 µM (active) in assay [2]; 11.9 µM (active) and 12 µM (active) in assay [3]; 2.01 µM (active) and 11.9 µM (active) in [4]; 11.9 µM (active) in [5]; 1.8 µM (active) and 1.91 µM (active) and 2.14 µM (active) in [6]. Further, the concentration at half-maximal activity (AC50) in [8] was 13.9 µM (active); in assay [12] it was 5.28 µM (active) and 6.67 µM (active) and 16.2 µM (active); in assay [14] it was 12.7 µM (active) and 25 µM (active). For the same compound, the compound was classed as inactive in [14].

With `c1ccc(-c2ccccc2)cc1`, the call in [1], in assay [2], in assay [3], in assay [4], in assay [10] and in assay [11] was inactive. The result in assay [5] and in [6] was inactive.

Take `Oc1c(Cl)c(Cl)c(Cl)c(Cl)c1Cl`: the AC50 in [9] was 5 µM (active). The outcome in assay [2], in assay [3], in assay [7], in assay [8] and in [12] was inactive.

`ClC(Cl)=C(c1ccc(Cl)cc1)c1ccc(Cl)cc1`: the AC50 in assay [9] was 16.8 µM (active); in assay [2] it was 84.3 µM (active) and 78.6 µM (active); in assay [3], 80.1 µM (active) and 56.9 µM (active) and 63.7 µM (active). Also, the compound was classed as inactive in assay [1], in assay [2], in assay [7] and in assay [15].

Take `CO/C=C(/C(=O)OC)c1ccccc1COc1cccc(C(F)(F)F)n1`: the result in [1], in [2], in [3], in assay [4], in assay [5] and in assay [6] was inactive.

For `CC#Cc1cc(C)nc(Nc2ccccc2)n1`, in [16], the result was inactive.

As to `CCCCCCOC(=O)c1ccccc1C(=O)OCCCCCC`, in [16], the outcome was inactive.

For the compound `Cc1ccccc1CO[C@@H]1C[C@@]2(C(C)C)CC[C@]1(C)O2`, the call in assay [13] was inactive.

Consider `Cc1ccccc1[N+](=O)[O-]`, for which the outcome in assay [8] was inactive.

Turning to `O=C(N[C@H]1CN2CCC1CC2)c1cc2ccoc2cn1`, in assay [8], the call was inactive.
